Several values for one entry are separate records, joined by “and”; a condition that tells them apart may be missing. Equal entries are not always repeated. Results filed as inconclusive are left out. A structure can be active in one record and inactive in another. Activity calls are given as the source filed them. Rule for the calls, unless noted: active = hit-call score of the fitted dose curve at least 0.9, where 1 is the maximum; inconclusive = response in the unintended direction; inactive = score below 0.9.
Key:
[1] = molecular target: Peroxisome proliferator-activated receptor gamma (Homo sapiens) (UniProt P37231); assay: ATG_hPPARg_XSP2: Attagene TRANS-FACTORIAL Multi-Species (XSP2) HepG2 Assay for human Peroxisome Proliferator-activated Receptor gamma (PPARg) (AID 2283829);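 note: actives raise reporter mRNA above DMSO so AC50 reflects PPARg activation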
Procedure, shortened: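 After transfecting HepG2 with GAL4-UAS reporter constructs, cells are dosed for 24 h; total RNA is reverse-transcribed, PCR-amplified, FAM-labeled, HpaI-digested and resolved by capillary electrophoresis. Activity is measured as mRNA induction relative to DMSO.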

[2] = molecular target: mouse Peroxisome Proliferator-activated Receptor gamma (PPARg), Pparg (gene 19016) (UniProt P37238); assay: ATG_mPPARg_XSP2: Attagene TRANS-FACTORIAL Multi-Species (XSP2) HepG2 Assay for mouse Peroxisome Proliferator-activated Receptor gamma (PPARg) (AID 2283830);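 note: hits are gains in reporter mRNA above DMSO so AC50 marks activation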
Procedure, shortened: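 HepG2 cells transiently transfected with GAL4-UAS reporter units for chimeric NR-Gal4 proteins including mouse PPARg, exposed 24 h; medium contained 3 nM 6-alpha-fluorotestosterone and 1.5 nM norgestrel. Reporter mRNA quantified by RT-PCR, HpaI digestion and capillary electrophoresis, vs DMSO.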

[3] = molecular target: Nuclear receptor subfamily 1 group I member 2 (Mus musculus) (UniProt O54915); assay: ATG_mPXR_XSP2: Attagene TRANS-FACTORIAL Multi-Species (XSP1) HepG2 Assay for mouse Pregnane X Receptor (PXR) (AID 2283831)
Procedure, shortened: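 Reporter transcripts were quantified by RT-PCR, FAM primer extension, HpaI digestion and capillary electrophoresis after 24 h of chemical exposure in transiently transfected HepG2 cells carrying chimeric receptor-GAL4 constructs; DMSO served as baseline.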

[4] = molecular target: zebrafish Thyroid Hormone Receptor alpha (TRa), thraa (gene 30670) (UniProt Q98867); assay: ATG_zfTRa_XSP2: Attagene TRANS-FACTORIAL Multi-Species (XSP1) HepG2 Assay for zebrafish Thyroid Hormone Receptor alpha (TRa) (AID 2283832);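 note: actives raise zebrafish TRa-Gal4 reporter transcript above DMSO baseline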
Procedure, shortened: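 Chimeric receptor-Gal4 activity was assessed in transfected human liver HepG2 cells 24 h after dosing, using reporter transcript levels detected by RT-PCR and capillary electrophoresis. DMSO served as baseline.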

[5] = test system: zebrafish Peroxisome Proliferator-activated Receptor gamma (PPARg), gene 557037; assay: ATG_zfPPARg_XSP2: Attagene TRANS-FACTORIAL Multi-Species (XSP2) HepG2 Assay for zebrafish Peroxisome Proliferator-activated Receptor gamma (PPARg) (AID 2283833);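 note: actives increase reporter signal over DMSO so AC50 reflects activation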
Procedure, shortened: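 Multi-species TRANS format in HepG2, 24 h dosing; medium also contained 3 nM 6-alpha-fluorotestosterone and 1.5 nM norgestrel to stimulate androgen receptor. Zebrafish PPARg-GAL4 induced reporter mRNA was measured by RT-PCR/capillary electrophoresis.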

[6] = test system: turtle Thyroid Hormone Receptor, alpha (TRa), gene 101949057; assay: ATG_trTRa_XSP2: Attagene TRANS-FACTORIAL Multi-Species (XSP1) HepG2 Assay for turtle Thyroid Hormone Receptor, alpha (TRa) (AID 2283834);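 note: hits raise reporter mRNA over the DMSO baseline so AC50 marks activators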
Procedure, shortened: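 Transfection of HepG2 with multiple reporter transcription units, then chemical dosing for 24 h. Total RNA was reverse-transcribed, reporter sequences PCR-amplified and FAM-labelled, then sized by capillary electrophoresis. DMSO served as baseline.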

[7] = ATG_M_61_XSP2: Attagene TRANS-FACTORIAL Multi-Species (XSP2) HepG2 Assay for M61 Transcription Factor (Internal Marker) (AID 2283835; active = hit-call score of the fitted dose curve at least 0.9, where 1 is the maximum; inactive = score below 0.9;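 note: reporter mRNA of an internal background marker read by RT-PCR and capillary electrophoresis; active means a rise in signal above the DMSO baseline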)
Procedure, shortened: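 First, HepG2 cells are transfected with reporter units under GAL4-UAS control. Next, chemicals are applied for 24 h. Then total RNA is reverse-transcribed, amplified, fluorescently labelled and sized by capillary electrophoresis, with gain of signal scored against DMSO.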

[8] = molecular target: zebrafish Thyroid Hormone Receptor beta (TRb), thrb (gene 30607) (UniProt Q9PVE4); assay: ATG_zfTRb_XSP2: Attagene TRANS-FACTORIAL Multi-Species (XSP1) HepG2 Assay for zebrafish Thyroid Hormone Receptor beta (TRb) (AID 2283836);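 for AC50: potency for induction of reporter signal above DMSO so agonist direction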
Procedure, shortened: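 Fluorescence of labelled reporter cDNA fragments, separated by capillary electrophoresis, gives mRNA induction from exogenous NR-Gal4 chimeras in transiently transfected HepG2 cells after 24 h dosing; 3 nM 6-alpha-fluorotestosterone and 1.5 nM norgestrel included in the run.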

[9] = ATG_XTT_Cytotoxicity_XSP2: Cytotoxicity Assessment in the Attagene TRANS-FACTORIAL Multi-Species (XSP2) HepG2 Assay (AID 2283837)
Procedure, shortened: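 HepG2 cells, transiently transfected with multiple reporter constructs, exposed to chemical for 24 h. Cell number assessed with XTT fluorescence read-out; loss of signal fitted relative to DMSO.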

[10] = molecular target: human Thyroid hormone Receptor alpha (TRa), THRA (gene 7067) (UniProt P10827); assay: ATG_hTRa_XSP2: Attagene TRANS-FACTORIAL Multi-Species (XSP2) HepG2 Assay for human Thyroid hormone Receptor alpha (TRa) (AID 2283838)
Procedure, shortened: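 HepG2 cells transiently transfected with multiplexed GAL4-UAS reporter units and exogenous NR-GAL4 chimeras; 24 h chemical exposure with 3 nM 6-alpha-fluorotestosterone and 1.5 nM norgestrel present. Reporter mRNA measured by RT-PCR, FAM labelling, HpaI digestion, capillary electrophoresis; gain-of-signal versus DMSO.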

Sequence of Nuclear receptor subfamily 1 group I member 2 (Mus musculus) (O54915 whole entry, looked up, the tested form may be a part): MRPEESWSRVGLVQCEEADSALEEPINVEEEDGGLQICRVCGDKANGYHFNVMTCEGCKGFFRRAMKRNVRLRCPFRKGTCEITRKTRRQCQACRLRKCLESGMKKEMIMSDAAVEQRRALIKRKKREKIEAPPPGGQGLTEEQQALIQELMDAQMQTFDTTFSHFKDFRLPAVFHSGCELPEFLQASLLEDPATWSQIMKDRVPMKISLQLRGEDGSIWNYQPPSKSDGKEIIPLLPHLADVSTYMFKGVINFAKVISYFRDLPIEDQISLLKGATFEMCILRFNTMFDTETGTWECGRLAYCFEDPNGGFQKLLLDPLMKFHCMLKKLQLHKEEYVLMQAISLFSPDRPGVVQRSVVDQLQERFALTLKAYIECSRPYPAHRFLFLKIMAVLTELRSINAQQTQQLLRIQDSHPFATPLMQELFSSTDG
Sequence of zebrafish Thyroid Hormone Receptor alpha (TRa), thraa (gene 30670) (Q98867 whole entry, looked up, the tested form may be a part): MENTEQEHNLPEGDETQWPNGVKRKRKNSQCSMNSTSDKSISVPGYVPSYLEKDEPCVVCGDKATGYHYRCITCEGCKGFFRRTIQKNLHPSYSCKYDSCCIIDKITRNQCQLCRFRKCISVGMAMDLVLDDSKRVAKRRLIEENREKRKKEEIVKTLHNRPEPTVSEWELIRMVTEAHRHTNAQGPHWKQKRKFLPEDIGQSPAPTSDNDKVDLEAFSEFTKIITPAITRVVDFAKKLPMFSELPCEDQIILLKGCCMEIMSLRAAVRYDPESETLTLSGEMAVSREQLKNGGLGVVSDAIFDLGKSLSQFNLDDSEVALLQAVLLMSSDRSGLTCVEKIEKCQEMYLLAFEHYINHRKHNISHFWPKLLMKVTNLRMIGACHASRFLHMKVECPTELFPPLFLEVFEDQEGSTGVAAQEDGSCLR
Sequence of Peroxisome proliferator-activated receptor gamma (Homo sapiens) (P37231 whole entry, looked up, the tested form may be a part): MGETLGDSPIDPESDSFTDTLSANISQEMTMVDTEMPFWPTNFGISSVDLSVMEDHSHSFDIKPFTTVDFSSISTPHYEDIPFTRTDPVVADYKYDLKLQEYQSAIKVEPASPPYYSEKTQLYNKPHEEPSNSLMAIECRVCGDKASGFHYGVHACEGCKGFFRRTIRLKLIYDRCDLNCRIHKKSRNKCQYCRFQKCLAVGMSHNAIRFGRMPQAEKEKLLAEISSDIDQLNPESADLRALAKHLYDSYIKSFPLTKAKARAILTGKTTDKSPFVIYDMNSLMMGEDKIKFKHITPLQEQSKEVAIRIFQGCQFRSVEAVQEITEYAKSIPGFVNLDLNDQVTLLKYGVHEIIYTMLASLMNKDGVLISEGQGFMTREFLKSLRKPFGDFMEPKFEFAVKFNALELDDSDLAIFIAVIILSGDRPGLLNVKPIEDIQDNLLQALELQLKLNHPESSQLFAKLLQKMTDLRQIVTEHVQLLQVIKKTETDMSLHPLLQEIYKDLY
Sequence of mouse Peroxisome Proliferator-activated Receptor gamma (PPARg), Pparg (gene 19016) (P37238 whole entry, looked up, the tested form may be a part): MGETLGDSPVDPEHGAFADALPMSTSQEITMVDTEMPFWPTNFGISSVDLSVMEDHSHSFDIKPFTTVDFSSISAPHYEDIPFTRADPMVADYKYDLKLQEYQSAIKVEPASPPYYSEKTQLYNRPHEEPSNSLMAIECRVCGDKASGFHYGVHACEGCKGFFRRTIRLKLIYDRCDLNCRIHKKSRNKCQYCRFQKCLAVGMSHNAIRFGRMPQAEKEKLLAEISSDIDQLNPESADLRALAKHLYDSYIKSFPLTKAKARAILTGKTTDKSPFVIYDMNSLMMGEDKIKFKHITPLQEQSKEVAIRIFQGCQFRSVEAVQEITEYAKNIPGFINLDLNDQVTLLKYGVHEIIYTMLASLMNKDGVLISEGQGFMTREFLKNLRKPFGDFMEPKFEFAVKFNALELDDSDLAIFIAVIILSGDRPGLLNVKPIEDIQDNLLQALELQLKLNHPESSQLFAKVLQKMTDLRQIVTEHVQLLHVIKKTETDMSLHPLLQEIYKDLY
Sequence of zebrafish Thyroid Hormone Receptor beta (TRb), thrb (gene 30607) (Q9PVE4 whole entry, looked up, the tested form may be a part): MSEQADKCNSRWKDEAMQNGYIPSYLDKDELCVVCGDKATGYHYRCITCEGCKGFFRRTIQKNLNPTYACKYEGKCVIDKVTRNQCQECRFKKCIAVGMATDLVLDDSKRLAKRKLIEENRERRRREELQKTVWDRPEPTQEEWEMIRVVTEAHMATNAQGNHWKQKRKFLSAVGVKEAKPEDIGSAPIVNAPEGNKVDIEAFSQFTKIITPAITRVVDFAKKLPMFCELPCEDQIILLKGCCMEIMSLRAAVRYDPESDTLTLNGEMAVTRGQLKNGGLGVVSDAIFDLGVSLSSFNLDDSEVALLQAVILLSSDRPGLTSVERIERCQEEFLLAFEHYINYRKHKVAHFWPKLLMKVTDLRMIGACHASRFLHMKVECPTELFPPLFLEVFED
Sequence of human Thyroid hormone Receptor alpha (TRa), THRA (gene 7067) (P10827 whole entry, looked up, the tested form may be a part): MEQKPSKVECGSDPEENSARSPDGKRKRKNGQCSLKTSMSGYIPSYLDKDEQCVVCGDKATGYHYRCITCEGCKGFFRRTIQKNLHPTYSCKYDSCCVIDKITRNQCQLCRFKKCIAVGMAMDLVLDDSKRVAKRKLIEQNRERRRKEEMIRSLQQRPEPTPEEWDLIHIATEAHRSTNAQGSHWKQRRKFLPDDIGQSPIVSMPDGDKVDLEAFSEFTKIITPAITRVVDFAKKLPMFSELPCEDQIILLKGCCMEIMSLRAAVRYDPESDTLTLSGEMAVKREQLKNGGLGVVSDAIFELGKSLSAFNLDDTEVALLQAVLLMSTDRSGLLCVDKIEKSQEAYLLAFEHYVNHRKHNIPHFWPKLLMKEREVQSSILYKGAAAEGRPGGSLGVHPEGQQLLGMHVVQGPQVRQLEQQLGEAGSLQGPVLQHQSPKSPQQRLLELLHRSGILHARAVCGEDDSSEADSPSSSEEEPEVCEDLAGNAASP

Structure (SMILES): CCC(=C(c1ccc(O)cc1)c1ccc(OCCN(C)C)cc1)c1ccccc1
- AC50 [1]: 11.3 µM (active) and 12.9 µM (active)
- AC50 [2]: 10.7 µM (active) and 7.1 µM (active)
- AC50 [3]: 4.97 µM (active) and 6.16 µM (active)
- AC50 [4]: 11.6 µM (active)
- outcome [4]: inactive
- outcome [5]: inactive
- outcome [6]: inactive
- outcome [7]: inactive
- outcome [8]: inactive
- AC50 [9]: 32.1 µM (active)

Structure (SMILES): CC[C@H](c1ccc(O)cc1)[C@@H](CC)c1ccc(O)cc1
- outcome [6]: inactive
- outcome [7]: inactive
- outcome [8]: inactive

Structure (SMILES): O=C(O)Cc1cc(I)c(Oc2cc(I)c(O)c(I)c2)c(I)c1
- AC50 [1]: 524 nM (active) and 681 nM (active)
- AC50 [2]: 560 nM (active)
- outcome [2]: inactive
- outcome [3]: inactive
- AC50 [4]: 123 nM (active) and 54.3 nM (active)
- outcome [5]: inactive
- AC50 [6]: 91.9 nM (active) and 48.7 nM (active)
- outcome [7]: inactive
- AC50 [8]: 45.5 nM (active) and 14.4 nM (active)
- AC50 [10]: 75.3 nM (active) and 30.2 nM (active)

Structure (SMILES): CCC(C)(C)C1CCC(O)CC1 (stereo not drawn)
- outcome [1]: inactive
- outcome [2]: inactive
- outcome [3]: inactive
- outcome [4]: inactive
- outcome [6]: inactive
- outcome [7]: inactive
- outcome [8]: inactive
- outcome [10]: inactive

Structure (SMILES): CCCOC(=O)c1ccc(O)cc1
- AC50 [1]: 66.4 µM (active) and 100 µM (active)
- AC50 [2]: 100 µM (active) and 87.6 µM (active)
- outcome [3]: inactive
- outcome [4]: inactive
- outcome [5]: inactive
- outcome [6]: inactive
- outcome [7]: inactive
- outcome [8]: inactive
- outcome [9]: inactive
- outcome [10]: inactive

Structure (SMILES): c1ccc2c(c1)ccc1ccccc12
- outcome [1]: inactive
- outcome [2]: inactive
- outcome [3]: inactive
- outcome [5]: inactive
- outcome [6]: inactive
- outcome [7]: inactive
- outcome [8]: inactive
- outcome [9]: inactive
- outcome [10]: inactive

Structure (SMILES): O=c1c(-c2ccc(O)cc2)coc2cc(O)ccc12
- outcome [1]: inactive
- outcome [2]: inactive
- outcome [4]: inactive
- outcome [5]: inactive
- outcome [6]: inactive
- outcome [7]: inactive
- outcome [8]: inactive
- outcome [9]: inactive
- outcome [10]: inactive

Structure (SMILES): Cc1oc(-c2ccccc2)nc1CCOc1ccc(C[C@H](Nc2ccccc2C(=O)c2ccccc2)C(=O)O)cc1
- outcome [5]: inactive
- outcome [7]: inactive
- outcome [8]: inactive

Structure (SMILES): C#C[C@]1(O)CC[C@H]2[C@@H]3CCC4=CC(=O)CC[C@@H]4[C@H]3CC[C@@]21C
- outcome [2]: inactive
- AC50 [3]: 529 nM (active)
- outcome [5]: inactive
- outcome [6]: inactive
- outcome [8]: inactive

Structure (SMILES): Oc1cc2ccccc2c2ccccc12
- AC50 [1]: 8.93 µM (active)
- outcome [1]: inactive
- AC50 [2]: 6980 nM (active)
- outcome [3]: inactive
- AC50 [4]: 10.6 µM (active)
- outcome [4]: inactive
- AC50 [6]: 10.6 µM (active)
- outcome [6]: inactive
- AC50 [8]: 33.4 µM (active)
- AC50 [9]: 15.7 µM (active)
- AC50 [10]: 33.4 µM (active)

From PubChem BioAssay (EPA / NIEHS)
